# High-throughput results as filed in PubChem BioAssay.
# Sampled rows, rich in hits. Any-hit rate of the full collection: about 2.3%.
# Coupling enz: qHTS Assay for Inhibitors of Fructose-1,6-bisphosphate Aldolase from Giardia Lamblia: Coupling assay counterscreen; activity change, negative = inhibition, % at 58.2 µM, hits read low; AID 2472, 2010; coupling enzyme system counterscreen, AmpLite Red fluorescence; hit rate 0.67% among 290,000; in the data active = activity change below about -30%; also: % is scaled to controls: 0 for no effect and ±100 for the full control effect
#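 Compounds tested against the coupling enzymes alone at 57.5 uM final; readout was AmpLite Red fluorescence (525/598 nm) after 20 min at RT.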
# JMJD2E inh: qHTS Assay for Inhibitors of Human Jumonji Domain Containing 2E (JMJD2E); Potency, µM (top dose mostly 57.1 µM), for the others: top-dose activity change, negative = inhibition, hits mostly inhibitors; JMJD2E catalytic domain, FDH-coupled NADH fluorescence (FDH is formaldehyde dehydrogenase); Lysine-specific demethylase 4E (Homo sapiens), B2RXH2; hit rate 1.6% among 230,000; active = well fitted inhibition curve with a large enough effect, not every such curve was filed as active; inconclusive = small, poorly fitted or top-dose-only effect, or another doubt; inactive = no such curve, though single readings can be large or run the other way;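 also: potency is read from the fitted curve at half-maximal effect; 0% = wells with enzyme and -100% = buffer wells without enzyme; nearly all actives have a fitted effect of over 50% in size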
# Target sequence (B2RXH2 1-337 limits assumed): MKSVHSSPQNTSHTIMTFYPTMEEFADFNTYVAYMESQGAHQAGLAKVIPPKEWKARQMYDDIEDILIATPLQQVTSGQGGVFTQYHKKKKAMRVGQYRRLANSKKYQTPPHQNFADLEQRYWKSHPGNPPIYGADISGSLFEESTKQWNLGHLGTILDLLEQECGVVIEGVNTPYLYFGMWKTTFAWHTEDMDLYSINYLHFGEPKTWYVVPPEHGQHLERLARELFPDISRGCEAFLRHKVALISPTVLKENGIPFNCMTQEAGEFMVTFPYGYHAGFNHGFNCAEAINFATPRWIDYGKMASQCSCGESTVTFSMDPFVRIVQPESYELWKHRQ
# HTT aggregate: qHTS Multiplex Assay to Identify Dual Action Probes in a Cell Model of Huntington: Aggregate Formation (GFP). PC12 HttQ103-GFP aggregates, Acumen cytometry, 40 h. Potency, µM (series often up to 46.1 µM), inactives show at the top dose activity change, negative = inhibition, actives largely listed as inhibitors. hit rate 1.1% among 220,000; also: potency is read from the fitted curve at half-maximal effect; % is scaled to controls: 0 for no effect and ±100 for the full control effect; nearly all actives have a fitted effect of over 60% in size
#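 Steps: seed 1500 PC12 HTTQ103-GFP cells/well; add tebufenozide, 100 nM final; add compound titration; add ATPLite reagent; quantify GFP aggregates by laser scanning cytometry.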
# HTT ATP protect: qHTS Multiplex Assay to Identify Dual Action Probes in a Cell Model of Huntington: Cytoprotection (ATP) | PC12 HTT-Q103 induced, cytoprotection, ATP luminescence, 40 h | Potency, µM (series often up to 56.4 µM), for the others: cytoprotection (ATP increase), usual class: activators | hit rate 0.14% among 230,000 | AID 1471, 2008; also: potency is read from the fitted curve at half-maximal effect; % of control where 0% means no effect; nearly all actives have a fitted effect of over 45% in size
#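 Huntington model: PC12 line, ecdysone-inducible HTTQ103 exon1–GFP, tebufenozide 100 nM. Test articles in a dose series. Endpoint luminescence from cellular ATP.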
# RGS12 GoLoco inh: qHTS Assay for Inhibitors of RGS12 GoLoco Motif Activity (Red Fluorophore). Gai1:RGS12 GoLoco peptide FP, rhodamine, 10 min. Potency, µM (doses to about 61.6 µM), inactives show at the highest dose activity, negative = inhibition, actives largely listed as inhibitors. hit rate 0.44% among 230,000; active = well fitted inhibition curve with a large enough effect, not every such curve was filed as active; inactive = no such curve, though single readings can be large or run the other way; also: potency is read from the fitted curve at half-maximal effect; % is scaled to controls: 0 for no effect and ±100 for the full control effect; nearly all actives have a fitted effect of over 30% in size
# Target sequence (P63096 whole entry, looked up): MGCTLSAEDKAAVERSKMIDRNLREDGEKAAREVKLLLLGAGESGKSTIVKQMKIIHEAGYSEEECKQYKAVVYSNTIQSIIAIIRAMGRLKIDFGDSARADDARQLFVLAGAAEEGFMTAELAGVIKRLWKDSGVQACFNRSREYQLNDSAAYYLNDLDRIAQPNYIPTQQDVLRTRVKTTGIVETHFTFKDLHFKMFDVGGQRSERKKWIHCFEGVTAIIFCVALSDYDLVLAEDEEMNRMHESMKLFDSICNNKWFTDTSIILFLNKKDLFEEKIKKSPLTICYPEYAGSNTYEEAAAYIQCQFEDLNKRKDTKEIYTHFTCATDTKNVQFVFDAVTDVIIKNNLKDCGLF
# VDR inhibitor: Inhibitors of the vitamin D receptor (VDR): qHTS; VDR-SRC2-3 peptide fluorescence polarization, 2 h; Potency, µM, for inactives: max response, negative = inhibition, usual class: inhibitors; hit rate 0.93% among 400,000; also: potency is read from the fitted curve at half-maximal effect; % is scaled to controls: 0 for no effect and ±100 for the full control effect
#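 FP read-out; VDR + SRC2-3 coactivator peptide; 23 nl compound by pintool; 2 h RT incubation; reagents held at 4 deg C, protected from light.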
# * = called active by the depositor; ? = inconclusive; nt = not tested or not shown; [ ] = another dose, or the depositor's remark. Unless noted, calls follow the shape of the dose curve; as a rule, active = well fitted curve in the direction sought with a large enough effect; inconclusive = small, poorly fitted or top-dose-only effect, or another doubt; inactive = no such curve, though single readings can be large; an effect the other way counts as inactive or inconclusive.
SMILES,Coupling enz,JMJD2E inh,HTT aggregate,HTT ATP protect,RGS12 GoLoco inh,VDR inhibitor
CCc1cc(=O)oc2cc(OCC(=O)N3CCC(C(=O)O)CC3)ccc12,-73*,nt,nt,nt,nt,-10%
CCOc1ccccc1CNC(=O)CCc1c(C)nn(-c2ccc(N3CCCCC3)nn2)c1C,nt,nt,nt,nt,nt,4%
COc1ccc(-n2c(=O)c3c4c(sc3n(C)c2=O)CN(C(C)=O)CC4)cc1,nt,nt,nt,nt,nt,3%
COC(=O)Cc1c(C)c2ccc(OCC(C)=O)c(C)c2oc1=O,5,?,-4%,-46%,-12%,7%
CC(=O)NC(=S)Nc1ccc([N+](=O)[O-])cc1C,3,7%,?,11µM*,18%,-21%
COc1ccccc1NC(=S)NNC(=O)c1cc(C)n(C)n1,-6,18µM*,-23%,?,6%,-2%
COC(=O)c1cccc(NC(=O)N(C)CCc2c(C)nn(C)c2C)c1,nt,nt,nt,nt,nt,7%
OCCCNc1cc(-c2ccnc(Nc3cccc(Cl)c3)n2)ccn1,-2,-26%,0.71µM*,-5%[10 µM],3%,13%
O=C(COC(=O)c1ccc(Cl)cc1Cl)Nc1cccc(S(=O)(=O)NC2=NCCC2)c1,nt,nt,nt,nt,nt,26%
O/N=C(\CN1CCCCC1)c1ccccc1,1,nt,nt,nt,nt,?
COc1ccc(-n2cc(-c3ccc(OC(F)F)cc3)[n+]3c2CCCCC3)cc1,-1,5%,16µM*,-5%[10 µM],8%,3%
COc1ccc(NC(=S)N(CCC(C)C)C2CCN(C(C)C)CC2)cc1Cl,-47*,nt,nt,nt,nt,?
Fc1ccc(-n2nnc(-c3cccnc3)n2)cc1,2,15%,8%[9.22 µM],-7%[10 µM],-7%,-22%
CNC(=O)c1ccc(NC(=O)CC23CC4CC(CC(C4)C2)C3)cc1,2,nt,nt,nt,nt,12%
O=C(c1cnccn1)N1CCC2(CCCN(c3cccc(-c4ccccc4)c3)C2)CC1,1,nt,nt,-81%,93%,35µM*
CCC(=O)N1CCc2cc(CNC(=O)c3cccc(N(C)C)c3)ccc21,nt,nt,nt,nt,nt,13%
COc1cccc(/C=N/NC(=O)CCC(=O)Nc2ccc(Br)cc2)c1,0,nt,nt,nt,nt,-18%
COc1ccc(S(=O)(=O)N2CCC(C(=O)Oc3cccc(C)c3)CC2)cc1OC,nt,nt,nt,nt,nt,-7%
COc1ccc(O[C@H]2C=C[C@@H](c3ccccc3)O[C@@H]2CO/N=C(\C)CCN2CCc3nc(-c4ccccc4)c(-c4ccccc4)cc3C2)cc1,1,?,-17%,?,9%,nt
COc1cc2c(cc1OC)C(c1ccccc1F)NCC2 (stereo unspecified),0,nt,nt,nt,nt,-18%
O=c1c(-c2ccc([N+](=O)[O-])cc2)coc2c(O)c(O)ccc12,-6,14µM*,-10%[9.22 µM],-20%[10 µM],-7%,8%
O=C(N/N=C/c1cc([N+](=O)[O-])ccc1O)C1CCCCC1,3,7.1µM*,10µM*,-21%[10 µM],-12%,-16%
CC1=NS(=O)(=O)NC(C)(C)C1,nt,nt,nt,nt,nt,-22%
O=C(CCN1CCN(c2ccccc2)CC1)N/N=C/c1ccccc1O,0,28µM*,13µM*,-131%,7%,19%
CCSc1nnc(NC(=O)C(NC(=O)c2ccc(Cl)cc2)C(C)C)s1 (stereo unspecified),-14,?,32µM*,nt,-6%,-22%
SMILES,Coupling enz,JMJD2E inh,HTT aggregate,HTT ATP protect,RGS12 GoLoco inh,VDR inhibitor
CCOc1ccc(S(=O)(=O)Nc2ccc3c(c2)OCO3)cc1,2,nt,nt,nt,nt,-6%
O=C(O)CCN1CC2([N+](=O)[O-])C=CC(=O)C([N+](=O)[O-])(C1)C2CC(=O)c1ccccc1 (stereo unspecified),-52*,5%,13%,nt,-6%,-14%
C/C(=N\NC(N)=O)C1CC(CC(C)C)C(=O)O1 (stereo unspecified),2,10%,-8%,?,10%,-9%
Cc1ccc2nc(-c3ccc(SCC(=O)Nc4nnc(C)s4)nc3)[nH]c2c1,-1,?,16µM*,-17%[10 µM],5%,7%
CC[C@H](CC[C@H](C)[C@@H]1CC[C@@H]2[C@H]3CC=C4C[C@@H](O)CC[C@]4(C)[C@H]3CC[C@]21C)C(C)C,0,2%[25.5 µM],nt,1%[40.3 µM],0%[21.6 µM],-1%
C/C(=N/Nc1nc(C)cc(C)n1)c1ccc(Br)cc1,2,nt,nt,nt,nt,-4%
O=C(CCC(=O)N/N=C/c1ccccc1O)NCc1ccccc1,2,?,10µM*,4%[10 µM],11%,-1%
CC1CCN(C(=O)CSc2c3c(nc4ccc(Cl)cc24)CCCC3)CC1,nt,nt,nt,nt,nt,-12%
CCCOc1cccc(-c2cc(C(=O)NN)c3ccccc3n2)c1,-4,11µM*,?,nt,6%,-5%
c1ccc(Cn2c(-c3ccco3)nc3nc4ccccc4nc32)cc1,-6,?,-27%,-15%,14%,18%
COCc1cc(C)nc(N2CCCCC2)c1C#N,3,1%,-15%,18%[10 µM],10%,14%
O=C(ONC1=NCCCCC1)c1c(F)cccc1F,0,-4%,-6%,0.79µM*,4%,8%
CCCS(=O)(=O)NCCc1csc(-c2cccnc2)n1,nt,nt,nt,-1%,nt,nt
O=[N+]([O-])c1cccnc1S(=O)(=O)c1ccccc1,4,nt,nt,nt,nt,?
Cc1cc(NC(=O)CSCC(=O)N(C)Cc2ccc(Cl)cc2Cl)no1,nt,nt,nt,nt,nt,-5%
c1ccc2c(c1)[nH]c1c(N3CCOCC3)ncnc12,-1,?,-29%,-2%,5%,-12%
CCOc1ccc(C(c2c(O)cc(C)n(Cc3ccco3)c2=O)N2CCN(C)CC2)cc1 (stereo unspecified),nt,nt,nt,nt,nt,-24%
COC(=O)c1cc(OC)nc(OC)c1,1,?,16%[9.22 µM],2%[10 µM],2%,-14%
CCCN(Cc1ccccc1)C(=S)Nc1cccc(C(F)(F)F)c1,0,-2%,5%,11%[10 µM],-3%,-8%
Brc1ccc([C@H]2CN3CCSC3=N2)cc1,nt,11µM*,nt,-1%[1.9 µM],-13%,-28%
CC(=O)OCC1=C(C(=O)O)N2C(=O)C(NC(=O)c3ccc(COc4c(C)cccc4Cl)o3)C2SC1 (stereo unspecified),0,-3%,14%,-33%,-2%,16µM*
CN(C)Cc1cc(C(C)(C)c2cc(CN(C)C)c(O)c(CN(C)C)c2)cc(CN(C)C)c1O,-1,7%,40µM*,nt,-21%,3%
